Assay results published in the supplement of paper PMC11634586.
Structures can show the parent of a compound that is named as a salt. A number with no mark means an inactive call.

What follows are compounds tested on NCI-H1688 (assay: inhibition of cell viability relative to untreated control (fraction); higher = stronger growth inhibition, active = 0.5 or more). Conditions: 30 µM; 24 h.
Summary of the method: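 Compounds from a natural compound library (TargetMol) were tested at 30 µM on NCI-H1688 small cell lung cancer cells for 24 h at 37°C under 5% CO2. Cell Counting Kit-8 absorbance at 450 nm, read in triplicate, gave the viability. The values express inhibition of cell viability as a fraction relative to untreated cells.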
For `COc1c(C)c2c(c(O)c1C/C=C(\C)CCC(=O)O)C(=O)OC2` [Mycophenolic acid], the “inhibition of cell viability” value was 0.841 (active). `COc1cc2c(c(OC)c1OC)-c1c(cc(OC)c(OC)c1OC)CC(C)C(C)C2` (configuration not stated) [Schizandrin A] was tested, and the “inhibition of cell viability” value was -0.0474. With `OCC1OC(OC2C(CO)OC(O)C(O)C2O)C(O)C(O)C1O` [D-Cellobiose] the “inhibition of cell viability” value was -0.12. For `C=C1C[C@@]2(O)O[C@@]3(C[C@H]2C(C)C)[C@@H](C)CC[C@@H]13` [Curcumol], the “inhibition of cell viability” value was -0.0691. In the case of `O=c1ccc2cc3ccoc3cc2o1` [Psoralen], the “inhibition of cell viability” value is reported as -0.0315. For `C[C@H]1[C@H](C)CC[C@]2(C(=O)O)CC[C@]3(C)C(=CC[C@@H]4[C@@]5(C)C[C@@H](O)[C@H](O)[C@@](C)(CO)[C@@H]5CC[C@]43C)[C@H]12` [Asiatic acid], the “inhibition of cell viability” value was 0.00351. For `NC[C@H]1O[C@H](O[C@H]2[C@H](O)[C@@H](O[C@H]3O[C@H](CO)[C@@H](O)[C@H](N)[C@H]3O)[C@H](N)C[C@@H]2N)[C@H](O)[C@@H](O)[C@@H]1O` [Kanamycin sulfate], the “inhibition of cell viability” value was 0.154. In the case of `O=C(CCc1ccc(O)cc1)c1c(O)cc(O)cc1O` [Phloretin], the “inhibition of cell viability” value is reported as -0.0149. `O=c1c2ccccc2nc2n1CCc1c-2[nH]c2ccccc12` [Rutaecarpine] was tested, and the “inhibition of cell viability” value was -0.128. In the case of `CC(C)=CCOc1c2ccoc2cc2oc(=O)ccc12` [Isoimperatorin], the “inhibition of cell viability” value is reported as -0.0286. For `O=C1C[C@@H](c2ccccc2)Oc2cc(O)cc(O)c21` [Pinocembrin], the “inhibition of cell viability” value was -0.374. With `CC(C)=CCC[C@](C)(O[C@@H]1O[C@H](CO)[C@@H](O)[C@H](O)[C@H]1O)[C@H]1CC[C@]2(C)[C@@H]1[C@H](O)C[C@@H]1[C@@]3(C)CC[C@H](O[C@@H]4O[C@H](CO)[C@@H](O)[C@H](O)[C@H]4O[C@@H]4O[C@H](CO)[C@@H](O)[C@H](O)[C@H]4O)C(C)(C)[C@@H]3CC[C@]12C` [Ginsenoside Rd] the “inhibition of cell viability” value was 0.03. For `COc1cc2ccc(=O)oc2cc1O` [Scopoletin], the “inhibition of cell viability” value was -0.00563. `O=c1cc(-c2ccc(O)c(O)c2)oc2cc(O[C@@H]3O[C@H](CO)[C@@H](O)[C@H](O)[C@H]3O)cc(O)c12` [Cynaroside] was tested, and the “inhibition of cell viability” value was 0.705 (active). In the case of `CCCCCC1C(=O)CCC1CC(=O)OC` (configuration not stated) [Methyl Dihydrojasmonate;Hedione], the “inhibition of cell viability” value is reported as -0.235. In the case of `O=c1ccc2cc(O)c(O)cc2o1` [Esculetin], the “inhibition of cell viability” value is reported as 0.643 (active). With `CC[C@]1(O)C[C@@H]2CN(CCc3c([nH]c4ccccc34)[C@@](C(=O)OC)(c3cc4c(cc3OC)N(C)[C@H]3[C@@](O)(C(=O)OC)[C@H](OC(C)=O)[C@]5(CC)C=CCN6CC[C@]43[C@@H]65)C2)C1` [Vinblastine sulfate] the “inhibition of cell viability” value was 0.764 (active). For `CCCCCC=CCC=CCCCCCCCC(=O)OC(COC(=O)CCCCCCCCCCCCCCC)COP(=O)([O-])OCC[N+](C)(C)C` [L-α-Phosphatidylcholine], the “inhibition of cell viability” value was 0.136. In the case of `CC1CCC(C(C)C)C(O)C1` (racemic) [DL-Menthol], the “inhibition of cell viability” value is reported as 0.0236. With `CC(C)(S)[C@@H](N)C(=O)O` [Artamine] the “inhibition of cell viability” value was 0.0772. For `CC(=O)c1ccc(O)c(C(=O)O)c1` [5-Acetylsalicylic acid], the “inhibition of cell viability” value was 0.0598. For `O=C(O)CCC(=O)O` [Succinic acid], the “inhibition of cell viability” value was 0.0297. With `O=c1oc2c(O)c(O)cc3c(=O)oc4c(O)c(O)cc1c4c23` [Ellagic acid] the “inhibition of cell viability” value was -0.099. In the case of `COC1=CC(=O)C[C@@H](C)[C@]12Oc1c(Cl)c(OC)cc(OC)c1C2=O` [Griseofulvin], the “inhibition of cell viability” value is reported as 0.615 (active). `COc1ccc(-c2cc(=O)c3c(O)cc(O)cc3o2)cc1O` [Diosmetin] was tested, and the “inhibition of cell viability” value was 0.314. For `COc1ccc(-c2coc3cc(O)ccc3c2=O)cc1` [Formononetin], the “inhibition of cell viability” value was 0.0427. With `CN1c2ccccc2C(=O)N2CCc3c([nH]c4ccccc34)C21` (stereo in doubt) [Evodiamine] the “inhibition of cell viability” value was 0.848 (active). `C=C(NC(=O)C(=C)NC(=O)c1csc(C2=N[C@@H]3c4csc(n4)[C@H]4NC(=O)c5csc(n5)[C@H]([C@](C)(O)[C@@H](C)O)NC(=O)[C@H]5CSC(=N5)/C(=C/C)NC(=O)[C@H]([C@@H](C)O)NC(=O)c5csc(n5)[C@]3(CC2)NC(=O)[C@H](C)NC(=O)C(=C)NC(=O)[C@H](C)NC(=O)[C@H]([C@@H](C)CC)N[C@@H]2C=Cc3c([C@H](C)O)cc(nc3[C@H]2O)C(=O)O[C@@H]4C)n1)C(N)=O` [Thiostrepton] was tested, and the “inhibition of cell viability” value was 0.943 (active). `COC1=C(OC)C(=O)C(C/C=C(\C)CC/C=C(\C)CC/C=C(\C)CC/C=C(\C)CC/C=C(\C)CC/C=C(\C)CC/C=C(\C)CC/C=C(\C)CC/C=C(\C)CCC=C(C)C)=C(C)C1=O` [Coenzyme Q10 (CoQ10)] was tested, and the “inhibition of cell viability” value was -0.0281. In the case of `O=C(O)/C=C/c1ccc(O)c(O)c1` [Caffeic Acid], the “inhibition of cell viability” value is reported as -0.0219. With `O=C(O)CCCCC1CCSS1` (configuration not stated) [Alphalipoic acid] the “inhibition of cell viability” value was 0.0038. For `CN(N=O)C(=O)N[C@@H](C=O)[C@@H](O)[C@H](O)[C@H](O)CO` [Streptozocin], the “inhibition of cell viability” value was 0.214. In the case of `CC[C@H](C)C(=O)O[C@H]1CCC=C2C=C[C@H](C)[C@H](CC[C@@H]3C[C@@H](O)CC(=O)O3)[C@H]21` [Mevastatin], the “inhibition of cell viability” value is reported as 0.86 (active). In the case of `CC(=O)N[C@H]1[C@H]([C@H](O)[C@H](O)CO)OC(O)(C(=O)O)C[C@@H]1O` (some centres not stated) [N-Acetylneuraminic acid], the “inhibition of cell viability” value is reported as -0.0072. For `COc1ccc2cc1Oc1ccc(cc1)C[C@H]1c3cc(c(OC)cc3CCN1C)Oc1c(O)c(OC)cc3c1[C@H](C2)N(C)CC3` [Fangchinoline], the “inhibition of cell viability” value was 0.969 (active). `O=c1c(-c2ccc(O)cc2)coc2c([C@@H]3O[C@H](CO)[C@@H](O)[C@H](O)[C@H]3O)c(O)ccc12` [Puerarin (Kakonein)] was tested, and the “inhibition of cell viability” value was 0.109. `COc1cc2c(=O)c(-c3ccc(O)cc3)coc2cc1O[C@@H]1O[C@H](CO)[C@@H](O)[C@H](O)[C@H]1O` [Glycitin] was tested, and the “inhibition of cell viability” value was 0.491.
